FBPA coupling cs = qHTS Assay for Inhibitors of Fructose-1,6-bisphosphate Aldolase from Giardia Lamblia: Coupling assay counterscreen; coupling enzyme system counterscreen, AmpLite Red fluorescence; activity change, negative = inhibition, % at 58.2 µM, hits read low; actives 0.67% (n = 290,000); in the data active means activity change below about -30%
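Coupling enzymes only (glyceraldehyde-3-phosphate) + compound, at 57.5 uM final, 10 min RT; add substrate/coupling/AmpLite Red mix, 20 min RT; fluorescence ex 525/em 598 nm. Actives flag coupling-system interference.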
Tau fluor cs = Counterscreen qHTS for Inhibitors of Tau Fibril Formation, Fluorescence Polarization; tau K18 P301L Alexa594 fluorescence, heparin fibrillization; AID 1463, 2008; actives 0.93% (n = 280,000); Potency, µM (titrated, usually from 57.7 µM); further: nearly all actives have a fitted effect of over 55% in size
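Human K18 P301L tau (15 uM unlabeled plus 0.24 uM Alexa 594-labeled, final) in 100 mM sodium acetate pH 7 was mixed with compound and 20 uM heparin and incubated 6 hr at 37 C.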
Sfp PPTase inh = qHTS Assay for Inhibitors of Bacillus subtilis Sfp phosphopantetheinyl transferase (PPTase) | 4'-phosphopantetheinyl transferase ffp (Bacillus subtilis), Q9F4F7 | actives 3.5% (n = 310,000) | Potency, µM, most hits filed as inhibitors | AID 1490, 2009 | Biochemical Sfp PPTase activity, qHTS;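 further: the enzyme is Sfp with the accession as filed and its product quenches rhodamine fluorescence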
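Sfp 15 nM + cpd, 15 min RT; start w/ rhodamine-CoA 5 uM, BHQ-2-YbbR 12.5 uM (final); 50 mM Hepes pH 7.6, 10 mM MgCl2, 0.01% NP-40, 0.01% BSA; read 525/598 nm at 0 and 30 min.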
G9a inh = qHTS Assay for Inhibitors of Histone Lysine Methyltransferase G9a; actives 8.8% (n = 350,000); Histone-lysine N-methyltransferase EHMT2 (Homo sapiens), Q96KQ7; Potency, µM (titrated, usually from 102 µM), usual class: inhibitors; G9a H3K9 monomethylation, AlphaScreen, 2 h; AID 504332, 2011; further: nearly all actives have a fitted effect of over 75% in size
Target sequence (Q96KQ7 913-1193 limits assumed): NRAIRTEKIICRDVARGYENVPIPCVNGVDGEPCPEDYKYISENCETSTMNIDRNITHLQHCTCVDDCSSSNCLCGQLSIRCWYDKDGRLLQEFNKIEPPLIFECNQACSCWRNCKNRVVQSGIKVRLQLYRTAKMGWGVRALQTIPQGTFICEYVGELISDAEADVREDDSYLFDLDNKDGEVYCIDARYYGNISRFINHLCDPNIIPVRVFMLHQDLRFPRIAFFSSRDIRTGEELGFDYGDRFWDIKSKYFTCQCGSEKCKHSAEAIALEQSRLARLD
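Readings reflect AlphaScreen signal from monomethyl-H3K9 antibody detection. HMT at 20 nM; substrate b-H3K9 500 nM; cofactor SAM 20 uM; 2 h RT reaction; compounds tested as titrations in qHTS with 15 min preincubation.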
Tau fibril FP = qHTS for Inhibitors of Tau Fibril Formation, Fluorescence Polarization | Potency, µM (doses to about 57.7 µM), usual class: inhibitors | AID 1468, 2008 | actives 0.39% (n = 280,000) | K18 P301L tau heparin fibrillization, Alexa594 FP, 6 h | Microtubule-associated protein tau (Homo sapiens), P10636; further: nearly all actives have a fitted effect of over 55% in size
Target sequence (P10636 561-689 P618L limits assumed): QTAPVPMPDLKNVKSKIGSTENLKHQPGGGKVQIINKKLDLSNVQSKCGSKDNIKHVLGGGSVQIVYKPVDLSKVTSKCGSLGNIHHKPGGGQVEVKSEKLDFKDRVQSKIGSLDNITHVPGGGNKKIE
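Steps: dispense K18 P301L tau (15 uM plus 0.24 uM Alexa 594 tracer, final) in pH 7 sodium acetate; add compound; add heparin (20 uM final); incubate 6 hr, 37 C; add ThT (30 uM final); after 1 hr ambient, read FP.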
Tau fibril ThT = qHTS for Inhibitors of Tau Fibril Formation, Thioflavin T Binding. Microtubule-associated protein tau (Homo sapiens), P10636. recombinant tau K18 P301L (four-repeat tau fragment), heparin-induced fibrillization, ThT fluorescence. Potency, µM (doses to about 57.4 µM), usual class: inhibitors. actives 2.1% (n = 270,000). AID 1460, 2008; further: nearly all actives have a fitted effect of over 55% in size
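K18 P301L tau (15 uM + 0.24 uM Alexa 594-tagged), heparin 20 uM, NaOAc pH 7, 6 h 37 C; ThT 30 uM, 1 h RT, ex 450/em 510 nm.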
Numbers stand for hits; . = inactive; ? = inconclusive; / = no result given; [ ] = another dose, or the depositor's remark. A selection: hits, their analogues and other compounds. The true share with any hit is near 11%. Unless noted, the call rests on the fitted dose curve; in most records, active means well fitted curve in the direction sought with a large enough effect; inconclusive means small, poorly fitted or top-dose-only effect, or another doubt; inactive means no such curve, though single readings can be large; an effect the other way counts as inactive or inconclusive.

SMILES	FBPA coupling cs	Tau fluor cs	Sfp PPTase inh	G9a inh	Tau fibril FP	Tau fibril ThT
Cc1ccc(NC(=O)C(Cc2c[nH]c3ccccc23)NC(=O)OCC(C)C)cc1 (centres undefined)	/	20µM[quencher]	/	.	.	.
CC(C)c1ccccc1-n1c(-c2cccnc2)n[nH]c1=S	.	.	.	.[12.7 µM]	.	.
COc1ccc(CCNC(=O)c2sc3nc4n(c(=O)c3c2C)CCCC4)cc1OC	/	.	/	13µM	.	.
Nc1c(C(=O)N2CCCC2)sc2nc3c(cc12)CCCCCC3	.	.	56µM	?	.	.
O=C(N/N=C/c1c[nH]c2ccccc12)c1sc2ccccc2c1Cl	.	8.91µM[quencher]	.	.	.	?
Cc1ccc(C(c2c(C)n(C)n(-c3ccccc3)c2=O)c2c(C)n(C)n(-c3ccccc3)c2=O)s1	.	.	.	.	.	.
COc1ccc(OCC(O)CN2CCCCC2)cc1 (centres undefined)	.	.	.	.	.	.
Cc1ccc(CN2CCNC(=O)C2CC(=O)NCc2cc(C)n(C)n2)cc1 (centres undefined)	/	/	.	79µM	/	/
COc1cc(OC)c(NC(=O)c2cn(C)c(=O)c3cc(OC)c(OC)cc23)cc1Cl	/	.	/	.	.	.
COC(=O)c1ccc(NS(=O)(=O)c2ccc3[nH]c(=O)oc3c2)cc1	.	/	.	.	/	/
CCCCCC(=O)Nc1nc(C)c(-c2csc(Nc3ccccc3OCC)n2)s1	.	?	?	?	.	?
COC(=O)CC1[C@@]2(C)C[C@]34OC5(C)OC6(C7CC(=O)OC(c8ccoc8)[C@]7(C)CCC6(O5)[C@]13C)C(OC(C)=O)[C@]4(OC(C)=O)C2OC(C)=O (some centres undefined)	.	.	.	/	.	.
O=C(N/N=C/c1c(O)ccc2ccccc12)c1cccc(C(F)(F)F)c1	.	8.91µM[quencher]	.	.	?	?
Cc1onc(-c2ccccc2)c1C(=O)NC(=S)Nc1sc2c(c1C#N)CCCC2	.	.	45µM	2µM	?	28µM
COc1ccc2cc(C(c3nnnn3CCc3ccccc3)N3CCCC(C)C3)c(=O)[nH]c2c1 (centres undefined)	.	.	.	45µM	.	.
O=C(N/N=C/c1ccc(O)cc1O)c1ccc(NC(=O)C2CCCCC2)cc1	/	/	.	.	/	/
CCn1c(N)c(C(=O)NCc2cccnc2)sc1=S	.	.	.	.	.	.
NC(N)=N/N=C/c1ccccc1	.	.	.	.	.	.
O=C(Nc1cccc(C(F)(F)F)c1)Nc1cccs1	/	11µM[quencher]	/	.	?	?
CCC(=O)Nc1ccc(C(=O)NNC(=O)c2cccs2)cc1	.	.	.	0.199µM	.	.
C/C(=N\Nc1ccc(F)cc1F)c1cccs1	.	.	.	25µM	.	.
CCN(C(=O)COC(=O)c1nc(Cl)ccc1Cl)C1CCS(=O)(=O)C1 (centres undefined)	/	/	/	1.4µM	/	/
CC(C)(C)c1ccccc1OCCOCCNCc1ccccc1	.	.	.	14.1µM	.	.
CCOc1cc(/C=N/N=C(N)N)ccc1OCc1ccc(Cl)cc1	.	?	20µM	?	.	.
NCc1oc(-c2ccccc2)cc1C(=O)O	.	.	.	50.1µM	.	.
SMILES	FBPA coupling cs	Tau fluor cs	Sfp PPTase inh	G9a inh	Tau fibril FP	Tau fibril ThT
CCOc1cc(/C=N/NC(=O)C(N)=O)cc(Br)c1O	.	.	.	?	.	.
COc1ccccc1C(=O)N1CCN(C(=O)Cc2ccccc2)CC1	.	/	.	.	/	/
CCOC(=O)C1CCN(Cc2cn3c(-c4ccc(OC)cc4)nnc3s2)CC1	/	.	/	13µM	.	.
CCc1ccccc1N(CC(=O)Nc1cccnc1)S(=O)(=O)c1ccccc1	/	/	.	.[12.7 µM]	/	/
CC[C@H](C)[C@@H]1NC(=O)c2cc([N+](=O)[O-])cc(I)c2NCC[C@@H](C(N)=O)NC(=O)[C@H](CCCN=C(N)N)NC1=O	.	.	.	14.1µM	.	.
O=C(N/N=C/c1cc2c(cc1Br)OCO2)c1cc2ccccc2o1	.	/	.	39.8µM	/	/
COc1ccc(N2CCN(C(CNC(C)=O)c3ccco3)CC2)cc1 (centres undefined)	.	.	.	?	.	.
Cc1ccc(C(=O)NC(c2ccccc2)C(Cl)Cl)cc1 (centres undefined)	.	.	.	50µM	.	.

From PubChem BioAssay
